In PubChem BioAssay AID686940 (The Scripps Research Institute Molecular Screening Center, 2013) one finds inhibition data, which are given here for 82 compounds.

Hit rate of the full screen: of about 370,000 compounds, about 2,600 (0.7%) were called active.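 How the source made its calls: active means inhibition above a per-plate cutoff, mean inhibition of test wells between control levels plus 3 SD (cut at about 38% in these data); inactive means the rest.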 The list comes from a sample in which actives are over-represented; it also holds similar structures and randomly drawn compounds.

The target of this test is COUP transcription factor 2 (Homo sapiens) (UniProt P24468). Kind of test: NR2F2 transcriptional activity inhibitors, primary screen, cell-based, luciferase reporter, HEK293T, luminescence (AID 686940).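 Further: cells cotransfected with COUP-TFII expression vector driving the NGFI-A reporter; 0% = median of COUP-TF2 test wells and 100% = reporter-only cells.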 To be noted: HEK293T NGFI-A luciferase reporter, at 8.6 µM, stronger effect = higher value.
Chain of COUP transcription factor 2 (Homo sapiens) (P24468 whole entry, looked up): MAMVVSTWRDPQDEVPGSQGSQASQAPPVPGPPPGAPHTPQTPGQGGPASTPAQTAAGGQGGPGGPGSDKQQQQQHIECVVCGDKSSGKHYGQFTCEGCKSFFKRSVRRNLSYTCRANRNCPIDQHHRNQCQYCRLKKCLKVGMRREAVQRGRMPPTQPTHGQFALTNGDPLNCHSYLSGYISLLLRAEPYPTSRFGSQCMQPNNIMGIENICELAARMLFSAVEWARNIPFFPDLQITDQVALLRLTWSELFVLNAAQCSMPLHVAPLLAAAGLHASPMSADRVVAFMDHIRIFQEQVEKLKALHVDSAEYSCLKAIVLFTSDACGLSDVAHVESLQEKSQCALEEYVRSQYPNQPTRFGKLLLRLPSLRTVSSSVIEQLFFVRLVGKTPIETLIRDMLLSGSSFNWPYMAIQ
As to `CC(C)(C)c1ccc(C(=O)Nc2cc(Cl)c(Br)cc2C(=O)O)cc1`, the inhibition was 7.25% (inactive).
Take `O=S1(=O)c2c(cccc2N2CCSCC2)Oc2ccccc2CN1Cc1cn(Cc2ccc(F)cc2)nn1`: the inhibition was -4.53% (inactive).
As for `COc1ccccc1-c1ccc([C@@H]2C[C@H]3[C@H](CON3C)CN2S(=O)(=O)c2cc(Cl)cc(Cl)c2)cc1`, the figure is 5.76% (inactive); as for `Cc1ccc(CN2CCCCC(NC(=O)C3CCCCC3)C2=O)cc1` (configuration not stated), 2.64% (inactive); as for `O=C(CSc1nnc(-c2ccccn2)n1-c1ccc(Cl)cc1)Nc1ccccc1-c1ccccc1`, 7.79% (inactive).
Take `c1coc(CNc2ncnc3ccccc23)c1`: the inhibition is 53.6% (active).
With `COc1ccccc1CNCc1cccs1`, the inhibition is 9.93% (inactive).
As for `COc1ccc(CNC(=O)C(C)n2nc(C)c3c(C)n(-c4ccccc4)nc3c2=O)c(OC)c1` (configuration not stated), the figure is 10.4% (inactive).
In the case of `O=C(NCCc1ccc(F)cc1)c1ccc(S(=O)(=O)N2CCCCC2)cc1` it was -1.06% (inactive).
As for `CCC(=O)c1c(CC)c2n3c1=CC[C@H]3CC(Br)C=2` (some centres not stated), the inhibition is 6.74% (inactive).
Turning to `O=C(NC(Nc1nc2ccc([N+](=O)[O-])cc2s1)(C(F)(F)F)C(F)(F)F)c1ccccc1`, the inhibition is 74.1% (active).
As for `O=C(Nc1nc2ccc(Cl)cc2s1)c1cc(-c2ccc(Cl)cc2)nc2ccccc12`, the figure is -23.3% (inactive).
Consider `COc1ccc(NC(=O)C2Cc3c(-c4ccc(Cl)cc4)ccnc3O2)cc1` (configuration not stated), for which the inhibition was 5.98% (inactive).
As for `CCN(CC)S(=O)(=O)c1ccc(N(C)Cc2ccc(C(F)(F)F)cc2)nc1`, the inhibition is 41.6% (active).
In the case of `CN[C@H]1C[C@H]2c3cc(N4CCOCC4)ccc3CCN2C[C@H]1[C@H](C)O` it was -0.62% (inactive); in that of `O=C(COc1ccccc1)Nc1ccc(N2CCN(C(=O)c3cccs3)CC2)cc1`, -0.29% (inactive).
In the case of `O=c1oc2ccccc2cc1-c1cn(-c2ccccc2)c(=S)[nH]1` it was 81.6% (active).
For `Cc1ccc(C)c(NC(=O)CCS(=O)(=O)c2ccccc2)c1`, the inhibition is -5.81% (inactive).
In the case of `CCOC(=O)[C@]12CCCC=C1N(Cc1ccc(OC)cc1)C(=O)[C@@H]2CC(=O)N1CCOCC1`, the inhibition was 11.8% (inactive).
For `Cc1nc2ccccc2cc1OCc1ccc(F)cc1`, the inhibition is 41.9% (active).
Take `Cc1ccc(S(=O)(=O)N(C)CC(=O)N2CCc3ccccc32)cc1`: the inhibition was -12.3% (inactive).
On to `CCc1cc2c(SCC(=O)Nc3ncc(Cl)c(C)c3Cl)ncnc2s1`, for which the inhibition was 12.8% (inactive).
Consider `CCOC(=O)[C@@]12CN(C(=O)OC(C)(C)C)CC=C1N(Cc1ccc(OC)cc1)C(=O)[C@H]2CC(=O)NCc1ccc(OC)c(OC)c1`, for which the inhibition is -0.1% (inactive).
Take `CC1(C)CC(N2CCN(C(c3ccccc3)c3ccccc3)CC2)=CC(=[N+]2CCCCC2)C1`: the inhibition was 85.2% (active).
As for `CCC(=O)Nc1ccc2c(c1)C(=O)N(C)[C@H]1CC[C@H](CC(=O)NCCOC)O[C@@H]1CO2`, the figure is 13.3% (inactive); as for `O=C(Nc1ccc(Br)cn1)C1CCN(S(=O)(=O)c2cccs2)CC1`, 48.1% (active); as for `CC(c1ccc(N)cc1)c1cn(C)c2ccccc12` (configuration not stated), -16.2% (inactive).
On to `COc1ccnc(C(=O)N2CCC(Oc3cccnc3)CC2)c1`, for which the inhibition was -26.8% (inactive).
Consider `CCc1c(C)nc(SCC(=O)NC2CCCC2)[nH]c1=O`, for which the inhibition was 11.9% (inactive).
Regarding `CCOC(=O)[C@]12CCCC3=C1N(CCC3)C(=O)[C@@H](CC(=O)NCc1cccs1)C2`, the inhibition is -7.47% (inactive).
In the case of `Cc1ccc(Cn2cc(COC(=O)N(C)Cc3ccccc3)nn2)cc1` it was 4.98% (inactive); in that of `COCCn1c(C)cc(C(=O)COC(=O)CNC(=O)c2ccco2)c1C`, -5.61% (inactive); in that of `O=C(Nc1ccc(CSc2ccccc2)cc1)c1ccc(CN2CCOCC2)cc1`, 68.5% (active).
As to `Cc1ccc(-c2nc(C3CCCN(S(=O)(=O)c4ccc(Br)s4)C3)no2)cc1` (configuration not stated), the inhibition is 2.13% (inactive).
As for `Cn1c(CN2CCOCC2)nc2cc(NC(=O)c3ccc(Cl)cc3)ccc21`, the figure is 49.9% (active); as for `CC(=O)Nc1ccc(OC[C@@H](O)CN2CCC(C(O)(c3ccccc3)c3ccccc3)CC2)cc1`, -20.7% (inactive).
As for `CC(CCN1CCC(C(O)(c2ccccc2)c2ccccc2)CC1)Oc1ccc(C(F)(F)F)cc1` (configuration not stated), the figure is 9.47% (inactive); as for `Cc1ccc(-c2nc(CS(=O)CC(=O)NC3CCCC3)c(C)o2)cc1` (configuration not stated), 12.9% (inactive); as for `CCn1c(=O)n2n(c1=O)[C@@]1(C=C3CCCC[C@H]32)N=C(NC(=O)c2ccccc2)N(Cc2ccccc2)[C@H]1Cc1ccccc1`, 22.3% (inactive).
Consider `CCOC(=O)[C@]12CCCC3=C1N(CCC3)C(=O)[C@@H](CC(=O)N1CCSCC1)C2`, for which the inhibition was -5.73% (inactive).
In the case of `Cc1ccc(N2CC(C(=O)Nc3ccc(S(=O)(=O)N4CCCC4)cc3)CC2=O)cc1C` (configuration not stated) it was -1.2% (inactive); in that of `COCC1CCCCN1C(=O)c1cc(COc2ccc(C)c(C)c2)on1` (configuration not stated), -30% (inactive).
In the case of `C[C@H]1[C@H](NC(=O)c2cccc(N(C)C)c2)CC[C@@]23CCCN2C(=O)CCC[C@@H]13` it was 4.37% (inactive); in that of `CCOC(=O)C1(CCOc2ccccc2)CCN(Cc2cc(OC)cc(OC)c2)CC1`, 43.4% (active); in that of `Cc1ccc(Nc2nc(CSc3nnc(-c4ccncc4)n3-c3ccccc3C)cs2)cc1`, 39.8% (active).
For `COc1cccc(CNc2nc3cc(-c4csc5ccccc45)sc3c(=O)n2C)c1`, the inhibition was 5.09% (inactive).
In the case of `COC1=C[C@H](C(=O)NCCNC(C)=O)[C@H](C)[C@@H](c2ccccc2)CC1=O` it was 12% (inactive).
As for `CC(=O)c1ccccc1OCc1ccc(C(=O)c2ccccc2)cc1`, the figure is 23.1% (inactive); as for `COc1ccc(NC(=O)C2Cc3c(-c4cccc(NC(C)=O)c4)ccnc3O2)cc1OC` (configuration not stated), 45% (active); as for `CC(C)(C)c1cc(C(=O)NN)n(Cc2ccc(Cl)cc2Cl)n1`, 12.5% (inactive).
Turning to `O=C(NC1CCCC1)C1CSCCS(=O)(=O)N1Cc1ccccc1` (configuration not stated), the inhibition was 0.16% (inactive).
`COc1cc(C(=O)NCc2nnc(SCC(=O)c3ccc(Cl)cc3)o2)cc(OC)c1OC`: the inhibition was 7.38% (inactive).
As for `O=S(=O)(c1ccccc1)N1CCC(c2nc3ccccc3o2)CC1`, the figure is -11.5% (inactive); as for `N#CC(C#N)=CN=c1ccn(Cc2ccc(Cl)cc2Cl)cc1`, 41.5% (active).
Take `Cc1ccc(S(=O)(=O)N2CCC3(CC2)OCCO3)c(C)c1`: the inhibition was 0.83% (inactive).
Regarding `N#Cc1ccccc1OC[C@@H](O)CN1CCC(C(O)(c2ccccc2)c2ccccc2)CC1`, the inhibition was -5.47% (inactive).
For the compound `CCCCCc1c(-c2ccc(OC)c(OC)c2)ncn1CCc1ccccc1OC`, the inhibition is 57% (active).
For `O=C(Nc1nc(-c2ccc3c(c2)OCO3)cs1)c1ccncc1`, the inhibition is 52.5% (active).
As for `CCOC(=O)C1=C(C)NC2=C(C(=O)CC(C)(C)C2)C1c1ccc2c(c1)OCO2` (configuration not stated), the figure is 13.2% (inactive); as for `Cc1nc(CNS(=O)(=O)c2cc([N+](=O)[O-])ccc2C)cs1`, -13.5% (inactive); as for `CC(=O)Nc1ccc(NC(=O)C2CCCN(S(=O)(=O)c3ccc(Cl)cc3)C2)cc1` (configuration not stated), -3.16% (inactive).
As for `CCn1c2ccccc2c2cc(NC(=O)CSc3nnc(-c4ccccc4)n3-c3ccc(C)cc3)ccc21`, the figure is 22.1% (inactive).
With `COc1ccc(C2Nc3ccccc3C(=O)N2Cc2cccs2)cc1COc1c(C)cccc1C` (configuration not stated), the inhibition was 14% (inactive).
As to `COc1cc(/C=C/C(=O)n2cnc3ccccc32)cc(OC)c1OC`, the inhibition was 47.1% (active).
Regarding `CC(c1c[nH]c2ccccc12)c1c(-c2ccccc2)n(C)c2ccccc12` (configuration not stated), the inhibition was 0.69% (inactive).
As for `O=C(NC1CCCCN(Cc2cccc(C(F)(F)F)c2)C1=O)c1ccccc1I` (configuration not stated), the figure is 22.4% (inactive); as for `CCC(c1ccc(NC(=O)OC(C)(C)C)cc1)c1cc(OC)cc(OC)c1` (configuration not stated), 20% (inactive).
With `O=C(CSc1nnc(COc2ccccc2)n1-c1ccc(Cl)cc1)Nc1ccc2c(c1)OCO2`, the inhibition was 7.15% (inactive).
With `COC(=O)[C@@]12CCCCC3=C1N(CCC3)C(=O)[C@H]2CC(=O)NCc1cccc2ccccc12`, the inhibition was -8.73% (inactive).
Regarding `O=C1Nc2ccccc2OC1CC(=O)N1CCCCCCC1` (configuration not stated), the inhibition is 18.8% (inactive).
As for `COc1cc(C(=O)Nc2cc(C(F)(F)F)ccc2N2CCOCC2)ccc1O`, the figure is -16.6% (inactive); as for `Cc1ccc(C(=O)C2CCN(CC(=O)NCCC(C)C)CC2)cc1`, 6.65% (inactive); as for `OC[C@@H]1CN(Cc2cccs2)C[C@H](n2cnc3c(Nc4ccccc4)ncnc32)O1`, 10.6% (inactive).
Take `NS(=O)(=O)c1ccc(CCNC(=O)c2ccc(Cl)c(S(=O)(=O)N3CCCCCC3)c2)cc1`: the inhibition is 60.3% (active).
As for `N#Cc1ccc(C2=CC(=O)C[C@H](c3ccc(Cl)cc3)C2)cc1`, the figure is 17.5% (inactive).
As for `O=C1CC[C@@]23CCCN2C(=O)CCC[C@H]3[C@H]1Cc1ccccc1`, the inhibition is -3.33% (inactive).
Consider `CCOC(=O)C1C(=O)C=C(c2ccc(OC)cc2)CC1c1ccco1` (configuration not stated), for which the inhibition was -3.88% (inactive).
With `O=C(OC12CC3CC(CC(C3)C1)C2)c1ccc(NCc2cc(O)ccc2O)cc1`, the inhibition is 82.7% (active).
As for `COC(=O)CC1CCc2cc(C)cc(C(CC(C)C)NC(=O)[C@H](CC(C)C)NC(=O)OCc3ccccc3)c2O1` (some centres not stated), the figure is 5.51% (inactive); as for `CCN(CC)S(=O)(=O)c1ccc(N(C)CCc2ccc(OC)c(OC)c2)nc1`, -0.82% (inactive).
Turning to `O=C(COc1ncnc2ccccc12)NC(=O)NCc1ccccc1`, the inhibition was 11.2% (inactive).
Regarding `C[C@@H]1COc2cccc(N3CCCC3)c2S(=O)(=O)N1C`, the inhibition is -14.7% (inactive).

As usually defined, the inhibition is the change of the read-out against control, counted positive when it falls.
